Source: publication PMC4336329 (PLoS ONE, 2015)
The campaign covered roughly 310,000 compounds. About 14,000 (4.5%) showed an effect of 50% or more. The effect is printed as a negative number. The sample holds strong results, similar compounds and a random draw of the others, so the mix is not that of the screen.

biological target: human ether-à-go-go-related gene (hERG) potassium channel (human, UniProt Q12809); assay: primary screen, population patch clamp on CHO cells stably expressing hERG; higher = less effect of the substance
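Also: peak tail current of the secondary pulse compared with the same well before compound.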

human ether-à-go-go-related gene (hERG) potassium channel, sequence (Q12809 whole entry, looked up): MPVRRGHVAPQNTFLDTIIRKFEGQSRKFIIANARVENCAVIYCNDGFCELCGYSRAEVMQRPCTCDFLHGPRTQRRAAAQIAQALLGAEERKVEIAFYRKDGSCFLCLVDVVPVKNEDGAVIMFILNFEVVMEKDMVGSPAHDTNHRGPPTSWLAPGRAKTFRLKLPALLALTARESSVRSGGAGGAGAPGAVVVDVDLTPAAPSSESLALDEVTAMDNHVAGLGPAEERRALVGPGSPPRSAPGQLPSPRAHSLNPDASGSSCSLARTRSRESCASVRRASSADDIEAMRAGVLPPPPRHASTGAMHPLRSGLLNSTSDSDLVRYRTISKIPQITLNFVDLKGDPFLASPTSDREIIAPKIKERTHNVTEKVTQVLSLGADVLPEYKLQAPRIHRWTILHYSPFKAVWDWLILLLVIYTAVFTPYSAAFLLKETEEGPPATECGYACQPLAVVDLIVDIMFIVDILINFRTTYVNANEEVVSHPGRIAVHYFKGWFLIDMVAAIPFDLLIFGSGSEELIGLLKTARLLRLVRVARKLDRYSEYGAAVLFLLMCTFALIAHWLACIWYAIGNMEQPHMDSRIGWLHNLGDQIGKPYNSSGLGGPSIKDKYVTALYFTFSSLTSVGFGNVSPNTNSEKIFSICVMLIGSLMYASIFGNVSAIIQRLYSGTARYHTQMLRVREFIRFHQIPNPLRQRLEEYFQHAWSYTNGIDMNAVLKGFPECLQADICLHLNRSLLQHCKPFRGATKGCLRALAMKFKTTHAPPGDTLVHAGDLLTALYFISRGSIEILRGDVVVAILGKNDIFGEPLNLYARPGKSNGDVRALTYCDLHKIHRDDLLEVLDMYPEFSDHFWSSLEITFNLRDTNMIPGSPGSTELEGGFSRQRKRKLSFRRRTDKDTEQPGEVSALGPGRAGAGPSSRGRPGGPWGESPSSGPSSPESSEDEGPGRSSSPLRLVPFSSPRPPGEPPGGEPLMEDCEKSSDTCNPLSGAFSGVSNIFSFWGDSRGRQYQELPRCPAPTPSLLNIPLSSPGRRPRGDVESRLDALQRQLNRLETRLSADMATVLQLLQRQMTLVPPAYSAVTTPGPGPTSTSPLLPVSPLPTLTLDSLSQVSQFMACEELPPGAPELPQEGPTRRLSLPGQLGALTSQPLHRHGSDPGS

SMILES | hERG current change (%, negative = inhibition) at 10uM [%]
COC(=O)C1CCN(C(=O)c2cc(OC)c(OC)c(OC)c2)CC1 | 19.3
COc1cccc(N2C(=O)CC(N3CCN(c4ccc([N+](=O)[O-])cc4)CC3)C2=O)c1 (stereo not shown) | -52.1
COCCCNC(=O)C(=O)N/N=C/c1ccc(OCC(=O)Nc2cccc(Cl)c2C)c(OC)c1 | -0.6
CCCc1cc(=O)oc2cc(OC(C)C(=O)NCCCn3ccnc3)ccc12 (stereo not shown) | -42.1
COc1ccc(Br)cc1CN1CCCC(C(=O)N2CCCCC2)C1.O=C(O)C(=O)O (stereo not shown) | -55.8
CCn1c(=N)n(CC(O)c2ccco2)c2ccccc21.Cl (stereo not shown) | -30.7
O=c1c(C=NCCCO)c(-c2ccccc2)[nH]n1-c1nc2ccccc2s1 | -72.6
O=C1NC(=O)/C(=C\c2ccc(OCc3cnc(Cl)s3)cc2)S1 | 19.9
OCCC1CN(Cc2ccc(-n3cccn3)cc2)CCN1Cc1ccccc1 (stereo not shown) | -59.8
O=C(COC(=O)c1cc([N+](=O)[O-])ccc1Cl)NC1CCCC1 | -26.8
N=c1c(S(=O)(=O)c2ccc(Cl)cc2)cc2c(=O)n3ccccc3nc2n1Cc1cccnc1 | -35.5
COCCOc1cc(NC(=O)c2cccc(OC)c2)c(Cl)cc1Cl | 6.22
C=CCN(c1ccccc1)S(=O)(=O)c1cccc(C(=O)NCC(c2ccccc2OC)N2CCCC2)c1 (stereo not shown) | -70.5
COCCn1c(SCC(=O)Nc2ccccc2OC)nc2ccccc21 | -25.4
CCOC(=O)c1c(NC(=O)CSc2nc3ccccc3o2)sc(C)c1C | 19.4
CN(C)c1ccc(CNC(=O)CN(C)S(=O)(=O)c2ccc3c(c2)c(=O)n(C)c(=O)n3C)cc1 | 9.67
O=C(COc1ccccc1)NCc1n[nH]c(=S)n1-c1ccccc1 | 17.5
CC1CCCCC1NC(=O)CN(C)S(=O)(=O)c1cccc2cccnc12 (stereo not shown) | -0.115
CCOC(=O)c1c(C)[nH]c(C)c1S(=O)(=O)NCc1cc(C)ccc1C | -6.49
Cc1cccc(OC(=O)c2sc3ncn(C)c(=O)c3c2C)c1 | 3.54
CC(C(=O)Nc1ccccc1-c1ccccc1)N1CCN(S(=O)(=O)c2ccccc2)CC1 (stereo not shown) | -14.3
O=C(CCc1nc2ccccc2c(=O)[nH]1)Nc1cc(C(F)(F)F)ccc1N1CCOCC1 | -35.3

SMILES | hERG current change (%, negative = inhibition) at 10uM [%]
COc1ccc(CNC(=O)NC2CCCCC2)cc1 | 2.13
CCN(CC)c1ccc(NC(=O)c2cccnc2)c(C)c1 | 26.9
CCOC(=O)c1cc(-c2ccccc2)nn1Cc1cc(C)no1 | -4.06
C=CCn1c(SCC(=O)NC(=O)NC2CCCC2)nnc1C1CCCCC1 | 3.7
Cc1sc2ncn(CC(=O)NCC(=O)N3CCC4(CC3)OCCO4)c(=O)c2c1C | -4.54
CC(C)c1ccc(NNC(=O)C2CCC2)cc1 | 3.84
COC(=O)c1ccc(N=Cc2c(C(F)(F)F)[nH][nH]c2=O)cc1 | 27.2
NC(=O)c1ccc(NC(=O)CCN2C(=O)c3ccccc3C2=O)cc1 | 16
COc1ccc(/C=C2\Sc3ccc(C(=O)N4CCOCC4)cc3N(C)C2=O)cc1 | -15.3
CCn1c(=O)cc(OCC(=O)NCc2ccco2)c2ccccc21 | 0.766
O=C(CCN1CCN(c2ccc(F)cc2)CC1)Nc1ccc(F)cc1 | -56.8
CCc1ccc2c(c1)C(c1ccc([N+](=O)[O-])cc1)=NNC(c1ccc(F)cc1)=N2 | -7.54
CCOc1ccc(CCNC(=O)/C=C/c2ccco2)cc1OCC | -70
O=C(CN1CCNC(=O)C1)NCCc1ccc(Cl)cc1Cl | 1.45
Cc1cc(C)c(C(CC(=O)c2cccs2)C(C#N)C#N)c(C)c1 (stereo not shown) | -23.9
COc1ccc(C(=O)c2oc3ccc(OC)cc3c2NC(C)=O)cc1 | 27.6
CCOC(=O)C1CCC2(CC1)C(C#N)=C(N)Oc1n[nH]c(C)c12 (stereo not shown) | -14.2
COC(=O)COc1ccc2c(=O)c(Oc3ccccc3Br)coc2c1 | 14
CCOc1ccccc1NC(=O)N1CCCC(c2nc(-c3ccc(C)o3)no2)C1 (stereo not shown) | -52.5
C[C@]12C[C@H](O)[C@@H]3c4ccc(O)cc4CCC3[C@@H]1CCC2=O (stereo partly shown) | 9.39
CC(C)CCNC(=S)Nc1ccc2nc3n(c(=O)c2c1)CCCCC3 | -46.2
COc1ccc(/C=C/CN2CCCC(CO)(Cc3cccc(Cl)c3)C2)cc1 (stereo not shown) | -50.8

SMILES | hERG current change (%, negative = inhibition) at 10uM [%]
CCOC(=O)CNC(=O)Cn1cnc2c(nnn2-c2cccc(OC)c2)c1=O | 17.5
CCN(CC)CCNC(=O)c1cc2c(-c3ccc(Cl)cc3)nn(C)c2s1 | -69.6
Cc1nc([N+](=O)[O-])cn1Cc1cccc([N+](=O)[O-])c1 | -8.42
CN1CCN(C2Cc3cc(Cl)ccc3Sc3cc(F)ccc32)CC1.CS(=O)(=O)O (stereo not shown) | -38.2
CCOc1ccc(NC(=O)c2c3c(nc4ccccc24)CCC3)cc1 | 8.95
O=C(CNC(=O)c1ccc(F)cc1)N/N=C/c1cn[nH]c1-c1ccccc1 | -18.1
O=C(COc1ccc(-c2nnco2)cc1)Nc1c(F)cccc1F | 0.851
COc1ccccc1C(CNC(=O)c1cccc(S(=O)(=O)Nc2ccc(C)cc2)c1)N1CCCC1 (stereo not shown) | -29.8
O=c1c2ccccc2nnn1-c1ccc(Br)cc1 | 12
Cc1ccc(-c2ccc(=O)n(CC(=O)NCc3ccco3)n2)cc1 | -10
CCOc1ccc2nc(C(=O)N3CCCC(C)C3)sc2c1 (stereo not shown) | -2.28
Cc1ccc2c(c1)S/C(=C\c1cccc[n+]1C)N2CCO.[I-] | -0.805
CCOC(=O)c1cnn2c(N)c(C#N)cnc12 | 13.9
O=C(N/N=C\c1cn[nH]c1-c1ccccc1)c1ccc([N+](=O)[O-])cc1 | -64.9
N=c1c(C(=O)NC2CCCC2)cc2c(=O)n3ccccc3nc2n1C1CCCCC1 | -79
CCOC(=O)C1CCN(S(=O)(=O)c2ccc(OC)c(Cl)c2)CC1 | 9.79
CC(C)(C)c1nc(CN2CCCCC2)cc(CN2CCCCC2)c1O | -24.2
O=C(c1ccccc1)N1CCN(c2ccc([N+](=O)[O-])c(NCc3ccco3)c2)CC1 | -47.2
O=C(/C=C/c1cn(CC(O)CN2CCOCC2)c2ccccc12)c1cccs1 (stereo not shown) | -21.8
O=C(Nc1nc2ccccc2[nH]1)c1cccc(S(=O)(=O)N2CCOCC2)c1 | -8.91
CNCC(O)C(O)C(O)C(O)CO (stereo not shown) | -0.427
Cc1ccc(Nc2nc(COC(=O)C3CC3)cs2)cc1 | -13.1

SMILES | hERG current change (%, negative = inhibition) at 10uM [%]
CCOC(=O)CNc1c(-c2ccc(O)cc2)nc2ccc(Cl)cn12.Cl | -39.7
Cc1cccc(N2CCN(Cc3cc(=O)n4ccsc4n3)CC2)c1C | -37.1
Cc1c(C(=O)N2CCCC2)c(S(=O)(=O)Nc2cccc(Br)c2)c(C)n1C | 6.99
O=C(O)CNC(=O)/C(=C\c1ccc2c(c1)OCO2)NC(=O)c1ccc(Br)cc1 | 8.77
O=S(=O)(c1ccccc1)N(CC1CO1)c1cc(Cl)ccc1Cl (stereo not shown) | 14.2
N#Cc1cc2sc3nnc(-c4ccncc4)n3c2cc1C#N | -54
CCOC(=O)c1sc(SCC(=O)Nc2ccc(N(C)C)cc2)nc1N | -13
c1nc(N2CCOCC2)c2c3c(sc2n1)CCCC3 | -7.14
COc1ccccc1Nc1nc2ccccc2n1C | -3.73
Cc1ccc2nc(C)c3c(c2c1)N(c1ccccc1)CC3 | -74.6
COCCNC(=O)c1cc(-c2ccccc2)n(Cc2cc(C)no2)n1 | 0.26
COc1ccc(CN2CCC(n3nccc3NC(=O)c3ccc4c(c3)OCO4)CC2)cc1C | -80.6
Cc1nn(-c2ccccc2)c(Cl)c1C1C(C#N)=C(N)Oc2c1c(=O)oc1ccccc21 (stereo not shown) | 6.87
NC(=O)CSc1nnc(-c2cccs2)n1-c1ccccc1 | 10.2
Cc1cccc2c(C(=O)O)c3cccc(C)c3nc12 | 1.39
COc1ccc(C)cc1S(=O)(=O)NCC(c1ccc2c(c1)OCO2)N1CCN(C)CC1 (stereo not shown) | -68.2
CCCCN(C)C1CCN(C(=S)Nc2cccc(SC)c2)CC1 | -59.8
CCc1ccc(NC(=O)CSc2nc(=O)n(CCCN(C)C)c3c2CCC3)cc1 | -42.3
COCCCNC(=O)c1cc2c(-c3ccc(Cl)cc3)nn(C)c2s1 | -3.72
O=C(NCCOc1ccccc1)c1cc(C(=O)NCCOc2ccccc2)cc([N+](=O)[O-])c1 | -15.2
CCCN(CC(=O)Nc1ccccc1OC)C(=O)c1ccc(S(=O)(=O)Nc2ccccc2)cc1 | -53.4
C#Cc1ccc([C@@H]2C=C(C(=O)N3CCOCC3)O[C@H](OCCCCO)C2)cc1 | 17.3
